Screening results deposited in PubChem by National Center for Advancing Translational Sciences (NCATS).
HCV inh = HCV inhibition | Huh7.5.1 HCVcc-Cre infection, luciferase reporter, 44 h | Potency, µM (highest dose often 41.8 µM), for inactives: at the highest dose activity change, negative = inhibition, most hits filed as inhibitors | 3.4% of 340,000 active | AID 651820; further: potency means the concentration at half of the fitted maximal effect
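Cells (1,000/well) were plated 4 h before compound, then infected with HCVcc-Cre virus (~0.5 moi). After 44 h further culture, infection was read as luciferase luminescence following a 15 min substrate incubation at room temperature.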
HCMV antiviral = human cytomegalovirus inhibition | 4.5% of 410,000 active | AID 1259415 | activity change, negative = inhibition, % at 57.5 µM | HFF cells, HCMV-luciferase reporter, 72 h; stronger effect = lower value; in the data active means activity change below about -60%; inconclusive means no clear call, values can overlap the other calls; inactive means above about -39%
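Luciferase read-out from HCMV-luciferase-infected HFFs (MOI 1 PFU/cell) 72 h post infection at 37C; compounds added after 16 h cell attachment; activity normalized between buffer-only basal and Salinomycin (10uM) inhibitor controls.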
LASV entry inh = Lassa virus entry inhibition | Potency, µM (top dose mostly 37.9 µM), for the others: at the top dose activity change, negative = inhibition, hits mostly inhibitors | Lassa virus pseudotype entry inhibition, cell reporter | AID 540256 | 1.2% of 300,000 active; calls by dose curve; tested in HEK293 cells; further: potency means the concentration at half of the fitted maximal effect; nearly all actives have a fitted effect of over 50% in size
FBPA Giardia inh = Giardia lamblia aldolase inhibition | Potency, µM (doses to about 59.6 µM), for the others: top-dose activity, negative = inhibition, actives largely listed as inhibitors | 0.71% of 290,000 active | AID 2451 | purified Giardia FBPA; further: potency means the concentration at half of the fitted maximal effect; nearly all actives have a fitted effect of over 55% in size
Target sequence (A8B2U2 whole entry, looked up): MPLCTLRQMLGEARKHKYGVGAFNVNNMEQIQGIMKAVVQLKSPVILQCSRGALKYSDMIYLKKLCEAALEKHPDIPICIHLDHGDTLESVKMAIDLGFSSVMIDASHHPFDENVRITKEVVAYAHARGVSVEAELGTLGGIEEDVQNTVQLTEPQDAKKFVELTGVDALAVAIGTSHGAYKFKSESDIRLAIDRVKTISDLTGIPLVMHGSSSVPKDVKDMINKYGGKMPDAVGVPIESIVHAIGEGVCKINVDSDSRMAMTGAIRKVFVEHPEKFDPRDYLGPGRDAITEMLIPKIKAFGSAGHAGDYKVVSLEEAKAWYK
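40 nM FBPA preincubated 10 min at RT with compound (up to 57.5 uM final), then substrate plus GAPDH/TPI/NAD/arsenate coupling and diaphorase/resazurin added. Fluorescence read after 20 min at RT, 525/598 nm.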
FMDV inh = blocks foot and mouth disease virus; FMDV antiviral cell-based qHTS; Potency, µM (series often up to 57.9 µM), inactives show at the top dose activity change, negative = inhibition, hits mostly inhibitors; 1.2% of 410,000 active; AID 1159524; calls by dose curve; tested in HEK293T cells; further: read-out not given here; potency means the concentration at half of the fitted maximal effect; nearly all actives have a fitted effect of over 45% in size
Marburg entry inh = blocks Marburg virus binding to or entry into cells | Marburg virus pseudotyped entry inhibition, cell reporter | Potency, µM (series often up to 37.8 µM), without a hit: at the top dose activity change, negative = inhibition, hits mostly inhibitors | 1.8% of 300,000 active | AID 540276; calls by dose curve; tested in HEK293 cells; further: potency means the concentration at half of the fitted maximal effect
* hit, by the source's call; ? = inconclusive; · = not tested or not shown; [ ] = remark or other dose. This is a sample that favours compounds with a hit; in the whole collection about 8.3% have one here. Unless noted, the call rests on the fitted dose curve; in most records, active means well fitted curve in the direction sought with a large enough effect; inconclusive means small, poorly fitted or top-dose-only effect, or another doubt; inactive means no such curve, though single readings can be large; an effect the other way counts as inactive or inconclusive. On the % scale 0 is the no-effect control and ±100 the full control effect.

SMILES	HCV inh	HCMV antiviral	LASV entry inh	FBPA Giardia inh	FMDV inh	Marburg entry inh
CC(C)C[C@H](NC(=O)[C@H](CCCCN)NC(=O)CNC(=O)[C@H](CC(C)C)NC(=O)[C@@H](NC(=O)[C@@H]1CSSC[C@H](N)C(=O)N[C@@H](CO)C(=O)N[C@@H](CC(N)=O)C(=O)N[C@@H](CC(C)C)C(=O)N[C@@H](CO)C(=O)N[C@@H]([C@@H](C)O)C(=O)N1)C(C)C)C(=O)N[C@@H](CO)C(=O)N[C@@H](CCC(N)=O)C(=O)N[C@@H](CCC(=O)O)C(=O)N[C@@H](CC(C)C)C(=O)N[C@@H](Cc1cnc[nH]1)C(=O)N[C@@H](CCCCN)C(=O)N[C@@H](CC(C)C)C(=O)N[C@@H](CCC(N)=O)C(=O)N[C@H](C(=O)N[C@@H](Cc1ccc(O)cc1)C(=O)N1CCC[C@H]1C(=O)N[C@@H](CCCNC(=N)N)C(=O)N[C@H](C(=O)N[C@@H](CC(N)=O)C(=O)N[C@H](C(=O)NCC(=O)N[C@@H](CO)C(=O)NCC(=O)N[C@H](C(=O)N1CCC[C@H]1C(N)=O)[C@@H](C)O)[C@@H](C)O)[C@@H](C)O)[C@@H](C)O	·	·	·	4%	·	·
COc1ccc(OCCN2CCN(C(=O)c3ccc(OC(F)F)c(OC)c3)CC2)cc1	?	-63*	-26%[46.1 µM]	-11%	-28%	?
Cc1nn(-c2ccccc2)c(C)c1/C=N/NC(=O)c1cc(-c2cccc3ccccc23)n[nH]1	?	-3	?	-1%	-18%	?
CC1=C2CCC[C@]3(C)CCOC23C=CC1=O (stereo partly specified)	·	-1	·	·	·	·
CCN1CCN(C(=O)c2ccccc2N(Cc2ccccc2)S(=O)(=O)c2ccc(C)cc2)CC1	?	7	?	2%	0%	5.8µM*
CC(=O)Nc1nnc(SCC(=O)NCC2CCCO2)s1 (stereo unspecified)	19%	39	-7%	-2%	·	-7%
CCn1cc(CNC(=O)c2ccc3nc(Cc4ccc(OC)cc4)oc3c2)cn1	10µM*	-65*	-25%[46.1 µM]	3%	-19%	-21%[46.1 µM]
COc1ccc(NS(=O)(=O)c2ccc3c(c2)Cc2ccccc2-3)cn1	2.8µM*	-14	-9%	-19%	·	-22%
O=C(NC1CCCC1)c1nc2ccccc2nc1-c1ccc(F)c(F)c1	·	64	·	·	·	·
COc1cc2cc(CN(Cc3nnnn3Cc3ccco3)C3CCCCC3)c(=O)[nH]c2cc1OC	-7%	-22	-12%	10µM*	-24%	?
CCOc1ccc(CN2CCCC(CO)(Cc3ccc(F)cc3)C2)cc1 (stereo unspecified)	-8%	12	-40%[46.1 µM]	-3%	1%	7.9µM*
COc1ccc(CCNC(=O)Cn2nc(C)c3c(C)n(-c4ccc(C)cc4)nc3c2=O)c(OC)c1	·	-91*	?	·	?	·
Cc1ccc(C)n1Cc1ccccc1Cl	7%	-12	15%[46.1 µM]	5%	-21%	27%[46.1 µM]
O=C(CSc1nnc(-c2ccncc2)o1)NCc1ccccc1	-4%	-90*	-2%	2%	-5%	1%
Cc1ccc(-n2nnnc2Sc2ccc(S(=O)(=O)NCCN(C)C)cc2[N+](=O)[O-])cc1	10µM*	-100*	?	0%	13µM*	9.2µM*
O=C(CN1C(=O)COc2ccc(S(=O)(=O)N3CCOCC3)cc21)N1CCN(c2cccc(C(F)(F)F)c2)CC1	·	-2	6%[46.1 µM]	·	-29%	?
COc1ccc2nc(N3C(=O)/C(=C/c4ccccc4)NC3=S)sc2c1	?	-20	?	26%	2%	-12%
COc1cc(/C=N/O)ccc1OCc1ccc(C(=O)O)cc1	27%	59	?	12%	4.5µM*	0.1µM*
Cc1cc(N2CCN(Cc3cn(C)nc3-c3cccc(Cl)c3)CC2)cc(C)n1	7.1µM*	?	?	1%	-22%	?
COc1cc(C(CC(=O)Nc2cccc(C(C)=O)c2)N2Cc3ccccc3C2=O)cc(OC)c1OC (stereo unspecified)	·	15	1%[46.1 µM]	·	43%	·
COc1ccccc1C(=O)Nc1c(C(=O)N(C)c2ccccc2)sc2nc(C)cc(C)c12	·	-9	16%[46.1 µM]	·	-12%	1%[46.1 µM]
COc1ccc([C@]23Cc4c(ccc5ccccc45)[C@H](O2)c2c(cc(-c4ccccc4)oc2=O)O3)cc1	·	·	·	·	·	40%[14.2 µM]
Cc1cnc(CNc2nc(-c3ccc(C(=O)N(C)C)cc3)nc3ccccc23)cn1	·	·	·	-27%	76%	·
CCCCOc1ccc(Cl)cc1CSc1n[nH]c(C)n1	-20%	-2	-26%	0%	?	0.21µM*
Cc1ccc2c(=O)c(C(=O)c3ccccc3)cn(CC(=O)Nc3ccc4c(c3)OCCO4)c2n1	·	4	-8%[46.1 µM]	·	-13%	·
SMILES	HCV inh	HCMV antiviral	LASV entry inh	FBPA Giardia inh	FMDV inh	Marburg entry inh
Cn1nnnc1Sc1ncnc2scc(-c3cccs3)c12	·	·	·	·	22µM*	·
COc1ccc(C2=NOC(Cn3nc(C(=O)NCc4ccc(C)cc4)cc3-c3ccccc3)C2)cc1 (stereo unspecified)	8.9µM*	-35	·	·	0%	·
CC(=O)C1=C(C)N(Cc2ccccc2)C(=O)NC1c1cccc(C(F)(F)F)c1 (stereo unspecified)	·	·	·	·	·	-7%[14.2 µM]
COc1cccc(N(CC(=O)Nc2cccnc2)S(C)(=O)=O)c1	9%	-103*	2%[46.1 µM]	0%	2%	?
CC(Sc1ncn[nH]1)C(=O)NCc1ccccc1 (stereo unspecified)	13%	-99*	-2%[46.1 µM]	·	-27%	14%[46.1 µM]
O=C1C(Cl)=C(N2CCC(C(=O)O)CC2)C(=O)c2ccccc21	-3%	·	·	?	35µM*	·
Cc1ccc(C(=O)Nc2ccc(C(F)(F)F)n(C)c2=O)cc1	6%	78	?	-1%	30%	-4%[46.1 µM]
Cc1ccccc1C1(CC(=O)N2CCCC(C)C2)CC(=O)N(Cc2cccnc2)C1=O (stereo unspecified)	·	·	·	·	6%	·
O=C(CSc1nc2ccsc2c(=O)n1-c1ccc(Br)cc1)NCc1ccccc1	·	-7	15%[46.1 µM]	·	-7%	·
CCOc1nc(-c2ccccc2)ccc1-c1noc(-c2ccco2)n1	10µM*	?	-9%	9%	-10%	?
CS(=O)(=O)c1ccc(C(=O)OCC(=O)NC(=O)C2CCCCC2)cc1[N+](=O)[O-]	-1%	-77*	?	2%	22µM*	?
C=CCNc1nc2c(c(=O)n(C)c(=O)n2C)n1CC	8%	-12	·	-6%	-16%	·
Cc1ccc(-c2csc(N(CCCN(C)C)C(=O)c3ccco3)n2)cc1	?	-13	-10%	-16%	1%	?
CCOC(=O)c1ccc(N2CCCCC2)c(NS(=O)(=O)c2ccc(C)cc2)c1	?	-86*	?	-1%	4%	7.9µM*
COc1cc(OC)c(OC)cc1CNC(=O)c1cccc(S(=O)(=O)N2CCc3ccccc3C2)c1	1.8µM*	?	?	·	11µM*	?
CCOC(=O)N1CCN(S(=O)(=O)Cc2ccccc2)CC1	0%	-4	1%	8%	-9%	0%
O=C(c1csnn1)N1CCC2(CC1)CN(c1ccccn1)C2	·	·	·	-3%	-11%	·
